FadD28 binding – inhibitors of Mycobacterium tuberculosis FadD28 bisubstrate binding | FadD28 bisubstrate probe binding, fluorescence polarization | inhibition, % at 12.5 µM | 360,000 tested, 0.22% active; in the data active = inhibition above about 8.5%, passing the limit was not always enough
Mtb UGM inh – Mtb UDP-galactopyranose mutase inhibition; P9WIQ1; purified UGM, fluorescence polarization probe displacement; inhibition, % at 10 µM; 320,000 tested, 0.06% active; AID 504406; in the data active = inhibition above about 10%, passing the limit was not always enough
Target sequence (P9WIQ1 whole entry, looked up): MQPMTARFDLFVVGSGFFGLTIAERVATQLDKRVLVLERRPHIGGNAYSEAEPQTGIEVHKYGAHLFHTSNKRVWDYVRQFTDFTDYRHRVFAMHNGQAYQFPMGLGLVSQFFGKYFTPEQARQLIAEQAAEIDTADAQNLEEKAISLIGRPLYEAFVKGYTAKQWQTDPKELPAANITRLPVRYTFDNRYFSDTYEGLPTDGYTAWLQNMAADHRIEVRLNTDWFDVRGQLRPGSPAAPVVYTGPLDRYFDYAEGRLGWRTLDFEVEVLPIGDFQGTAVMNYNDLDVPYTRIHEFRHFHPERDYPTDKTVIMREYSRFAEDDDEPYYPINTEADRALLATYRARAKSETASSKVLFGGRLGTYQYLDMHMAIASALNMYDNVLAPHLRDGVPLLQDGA
GDH-TPI counter – inhibits GDH-TPI coupling enzymes, artifact for Mtb FBA screen; GDH-TPI coupled enzyme counterscreen, NADH absorbance; inhibition, % at 4.8 µM; 360,000 tested, 1.2% active; in the data active = inhibition above about 30%;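 note: 0% = DMSO wells and 100% = wells lacking the enzyme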
Mtb hypoxia inh – inhibitors of hypoxia-regulated fluorescent reporter in Mycobacterium tuberculosis; M. tuberculosis hypoxia-regulated fluorescent reporter, fluorescence; fluorescence inhibition, % (test concentration not listed); 300,000 tested, 0.1% active; AID 1159583; in the data active = fluorescence inhibition mostly above about 23%, no sharp cut-off; inactive = mostly below about 17%
Rv3671c inh – inhibits the M. tuberculosis serine protease Rv3671c. P9WHR9. inhibition, % at 5.96 µM. 320,000 tested, 0.048% active. AID 2606; in the data active = inhibition above about 38%;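 note: extracellular domain of Rv3671c used as enzyme; 0% = enzyme with DMSO and 100% = no enzyme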
Mtb FBA inh – Mtb fructose-bisphosphate aldolase inhibition | P9WQA3 | purified M. tuberculosis FBA, fluorescence read-out | inhibition, % at 1 µM | 360,000 tested, 2.3% active | AID 588726; in the data active = inhibition above about 27%;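 note: 0% = vehicle and 100% = reference inhibitor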
Starred values were filed as active, the others as inactive; . = no result given; + = active, no number. Sampled rows, rich in hits. Any-hit rate of the full collection: about 3.5%.

SMILES	FadD28 binding	Mtb UGM inh	GDH-TPI counter	Mtb hypoxia inh	Rv3671c inh	Mtb FBA inh
CCCC(=O)Nc1nnc(S(=O)(=O)N(C)Cc2ccco2)s1	-1.1	0.0	1.5	.	2.4	1.4
O=C(CC1CC=CCC(NC(=O)OCC2c3ccccc3-c3ccccc32)C(=O)OCC(Cc2ccccc2)NC1=O)NCCO (stereo not given)	.	.	.	-3.1	.	.
Cc1cc(C)n(CC(=O)NN=Cc2cccc([N+](=O)[O-])c2)n1	.	.	.	0.6	.	.
CCN(C(=O)COc1cc(OC)ccc1C(C)=O)C1CCS(=O)(=O)C1 (stereo not given)	0.2	-1.7	17.8	-5.3	5.8	3.3
COc1ccc(N=Nc2nc3ccc(Br)cc3n2C)cc1	0.0	66.4*	3.8	.	7.9	21.1
COc1ccc([C@H]2CC(=O)C=C(c3cc4ccccc4s3)C2)cc1OC	-3.3	0.4	32.6*	.	-4.9	0.4
CN(C)c1ccc(C(=O)N=c2sccn2C)cc1[N+](=O)[O-]	-4.7	0.9	38.4*	12.7	1.0	-4.0
Nc1c(S(=O)(=O)c2cccs2)c2nc3ccccc3nc2n1CC1CCCO1 (stereo not given)	0.1	2.5	22.9	2.5	-2.1	170.0*
CN(c1ccccc1)c1ccc(/C=C(/CCC(=O)O)c2nc3ccccc3s2)cc1[N+](=O)[O-]	19.3*	.	31.7*	6.6	.	-6.8
COC(=O)CCC(=O)OC1(C)C(=O)C2=COC(c3ccc(OC)cc3)=CC2=C(Br)C1=O (stereo not given)	.	-1.7	.	.	0.9	.
CSc1nc2nc(C(F)(F)F)cc(-c3ccccc3)n2n1	-3.2	1.4	24.3	.	-7.2	33.8*
C[C@H]1CN([C@@H](C)CO)C(=O)c2cc(Br)cnc2O[C@@H]1CN(C)C(=O)NC1CCCCC1	-3.1	.	8.2	.	.	-1.4
O=C(N/N=C/c1ccc([N+](=O)[O-])o1)c1cc2c(ccc3ccccc32)o1	-3.8	.	-3.5	.	.	0.5
CC(=NNC(=O)c1ccncc1)c1cccs1	.	.	.	4.4	.	.
CCN1CCSc2ccc(C(=O)NCc3ccccc3C)cc21	-1.2	-0.3	12.0	3.5	7.7	129.2*
CCOc1ccc(-c2c(C(=O)N/N=C/c3ccc(C)s3)nnn2-c2nonc2N)cc1	-5.0	-0.3	37.0*	.	-12.0	-0.5
O=C(Nc1nccs1)C1CCCN1/C=C/C(=O)C(F)(F)F (stereo not given)	-1.0	6.0	35.3*	14.6	5.7	2.1
COc1ccccc1NC(=S)N1CCN(CC=Cc2ccccc2)CC1	.	.	.	-3.4	.	.
COc1ccc2[nH]c3c(=O)n(CCCN4CCOCC4)cnc3c2c1	-0.8	0.2	22.2	5.4	2.2	157.2*
CN(C)N=C/C=C1\CCC/C(=C/c2cccs2)C1=O	.	.	.	4.9	.	.
O=c1cc(CSc2nnnn2-c2ccccc2)[nH]c2[nH]n(-c3ccccc3)c(=O)c12	8.9*	-0.3	18.4	.	8.2	0.9
CSc1c(C#N)c(N)nc2sc(C(=O)c3ccccc3)c(N)c12	-2.3	1.8	46.2*	.	4.1	-2.2
Cc1cccn2c(=O)c3cc(C(=O)NCCC4=CCCCC4)n(C)c3nc12	-2.8	-1.0	5.6	10.2	8.5	12.1
Cn1cnc2c(N/N=C/c3cccs3)ncnc21	-2.4	0.8	39.1*	.	2.6	-1.8
CCOC(=O)C1C2COc3ccc(OC)cc3C2N2C(=O)c3cc(C)ccc3NC(=O)[C@@]12C (stereo not given in full)	.	.	.	1.1	.	.
SMILES	FadD28 binding	Mtb UGM inh	GDH-TPI counter	Mtb hypoxia inh	Rv3671c inh	Mtb FBA inh
Cc1cccc(C=NNC(=O)c2ccc(NC(=O)c3ccc(F)cc3)cc2)n1	.	.	.	7.7	.	.
O=C1NC(=S)S/C1=C\c1cccc([N+](=O)[O-])c1	1.2	.	32.6*	4.5	.	-4.5
C(=N\Nc1cc(N2CCCCC2)ncn1)/c1ccco1	-1.7	0.6	42.1*	.	2.0	-1.7
COc1ccccc1C(=O)N/N=C/C(C)=C/c1ccccc1	-3.0	0.0	32.2*	.	4.7	-5.2
O=C(CSCc1ccc(Cl)cc1)NN=Cc1c(Cl)cccc1Cl	.	.	.	3.5	.	.
CC(=O)Nc1ccc(C(C)=NNC(=O)c2ccc(CN3CCOCC3)cc2)cc1	.	.	.	7.3	.	.
CC(=NNS(=O)(=O)c1ccc(C)cc1)c1ccc(Br)s1	.	.	.	4.5	.	.
O=C(CCS(=O)(=O)c1ccccc1)Nc1nc(-c2ccc(F)cc2)cs1	-2.3	1.9	33.8*	4.6	5.0	6.4
CCCCc1cc(=O)oc2c3c(cc(OCC(=O)NCCCO)c12)OC(C)(C)CC3	-2.1	1.3	10.3	3.4	-8.3	+
COc1nc(Oc2ccc(C=NO)cc2)nc(N(C)C)n1	.	.	.	6.7	.	.
C=CCN(CC=C)c1nc2ccccc2nc1C(C#N)C(=O)OCCOC (stereo not given)	-3.2	1.0	-5.7	.	-9.6	57.4*
COCCNC(=O)C1(C)CCN(C(=O)c2ccc(F)c(C)c2)C1 (stereo not given)	0.9	.	5.6	.	.	2.3
CC(C)(C)c1ccc(C(=O)NCc2cccnc2)cc1	-0.3	0.9	10.1	13.5	-3.4	-2.1
Cc1cccc(S(=O)(=O)Nc2ccc(-c3nc4ccc(C)cc4s3)cc2)c1	-2.7	4.1	23.9	6.6	-5.0	+
